This note sets out measurements from PubChem BioAssay (NCATS).

Structures are written as SMILES. Inconclusive results are not listed. The source made the active and inactive calls. Unless noted, calls come from the whole dose curve; as a rule, active = well fitted curve in the direction sought with a large enough effect; inconclusive = small, poorly fitted or top-dose-only effect, or another doubt; inactive = no such curve, though single readings can be large; an effect the other way counts as inactive or inconclusive. Where only a bound is given, the exact number is not on record here.

Test [1] can be described thus: AP1 Signaling Pathway (AID 357; active = well fitted curve in either direction with a large enough effect, not every such curve was filed as active;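 note: ME-180 reporter cells stimulated with EGF at its EC50 level; % is set by controls: 0 for no effect and ±100 for the full control effect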). The settings on record: ME-180 AP-1-bla reporter, EGF-induced, beta-lactamase ratio, 5 h; at 7.69 µM (top of the series) unless noted. An outline of the steps:
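Beta-lactamase reporter under AP-1 response element, ME-180 background. Stimulus: EC50 EGF. Compound exposure 5 h, 37 °C. Detection: CCF4, 2.5 h RT, 460/530 nm. Values: AC50 from titration.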

Test [2] deals with Cytochrome P450 1A2 (Homo sapiens) (UniProt P05177). The test is described as follows: p450-cyp1a2 (AID 410; calls by dose curve; note: potency is the fitted concentration of half-maximal effect). An outline of the steps:
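Luminescent demethylation readout: Luciferin-ME (100uM, equal to Km) turned over by 20nM CYP1A2 for 60 min at room temperature after NADPH regeneration addition, following 10 min compound preincubation. Normalization used 57 uM furafylline as full inhibition.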

Test [3] can be described thus: NFAT Signaling Pathway (AID 444; active = well fitted curve in either direction with a large enough effect, not every such curve was filed as active;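 note: carbachol stimulus at about its EC50 of 1 µM final; % is set by controls: 0 for no effect and ±100 for the full control effect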). The settings on record: Jurkat NFAT-bla M1, carbachol, beta-lactamase ratio, 5 h; at 7.69 µM (top of the series) unless noted. The method in brief:
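Jurkat cells carrying an NFAT-driven β-lactamase reporter and co-transfected muscarinic M1 receptor were treated with compound plus carbachol (1 uM final, an EC50 level) for 5 h at 37 °C. CCF4 loading followed for 1 h at RT; 460/530 nm ratio gave %activity.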

Test [4] is described as follows: Stat Signaling Pathway (AID 446; active = well fitted curve in either direction with a large enough effect, not every such curve was filed as active;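 note: ME-180 cervical cancer cells given 40 pM IL-6 alongside compound; SIE-controlled beta-lactamase reporter measured as 460/530 nm FRET emission ratio; % is set by controls: 0 for no effect and ±100 for the full control effect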). The settings on record: ME-180 SIE beta-lactamase reporter, IL-6 stimulated, 5 h; at 7.69 µM (top of the series) unless noted. The method in brief: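 Normalization used AC90 stimulation (300 pM IL-6) and AC90 inhibition (125 nM pan-JAK inhibitor at 40 pM IL-6). The underlying signal is SIE-driven beta-lactamase in ME-180 cells after 5 h IL-6 exposure with compound.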

The target in test [5] is Glucocorticoid receptor (Homo sapiens) (UniProt P04150). The test is described as follows: GR-GFP Redistribution (AID 450;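 active = compounds whose dose series gives a full or clear partial fitted curve of increased nuclear translocation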; note: potency is the fitted concentration of half-maximal effect). The settings on record: U2OS GR-GFP nuclear translocation, laser cytometry, 2 h.
Chain of Glucocorticoid receptor (Homo sapiens) (P04150 whole entry, looked up, the tested form may be a part): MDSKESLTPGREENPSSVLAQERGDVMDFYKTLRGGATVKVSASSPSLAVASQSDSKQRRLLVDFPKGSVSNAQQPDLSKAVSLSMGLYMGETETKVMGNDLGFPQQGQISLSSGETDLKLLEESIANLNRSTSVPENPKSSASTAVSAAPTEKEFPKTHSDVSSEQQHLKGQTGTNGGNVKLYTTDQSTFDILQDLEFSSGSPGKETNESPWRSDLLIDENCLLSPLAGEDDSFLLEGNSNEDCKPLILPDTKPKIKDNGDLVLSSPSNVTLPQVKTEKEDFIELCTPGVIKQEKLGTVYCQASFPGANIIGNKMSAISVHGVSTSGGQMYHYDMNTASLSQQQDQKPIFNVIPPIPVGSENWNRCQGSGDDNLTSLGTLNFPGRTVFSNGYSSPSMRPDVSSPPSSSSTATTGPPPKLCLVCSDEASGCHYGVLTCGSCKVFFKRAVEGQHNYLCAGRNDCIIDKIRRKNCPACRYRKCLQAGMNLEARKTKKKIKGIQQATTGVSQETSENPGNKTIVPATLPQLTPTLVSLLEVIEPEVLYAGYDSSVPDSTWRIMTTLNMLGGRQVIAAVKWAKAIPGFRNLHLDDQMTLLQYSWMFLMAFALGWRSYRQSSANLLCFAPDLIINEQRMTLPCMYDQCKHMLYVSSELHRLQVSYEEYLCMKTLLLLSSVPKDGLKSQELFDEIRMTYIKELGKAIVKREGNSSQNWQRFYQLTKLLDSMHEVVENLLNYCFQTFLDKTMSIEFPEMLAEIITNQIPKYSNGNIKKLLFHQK
Test [6] shares this target. The test can be described thus: GR-EFC Redistribution (AID 451; calls by dose curve; note: potency is the fitted concentration of half-maximal effect). The settings on record: CHO-K1 GR-EFC translocation, beta-gal luminescence, 2 h. An outline of the steps: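 CHO-K1 cells stably expressing nuclear-localized β-gal enzyme acceptor and GR fused C-terminally to the enzyme donor fragment; ligand-driven nuclear translocation restores β-gal by complementation. Compounds titrated up to 46 uM final, 2 h at 37 °C; luminescence read.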

Test [7] concerns the target Mitogen-activated protein kinase 10 (Mus musculus) (UniProt Q61831). The test can be described thus: JNK3 AlphaScreen Assay (AID 530; active = well fitted curve in either direction with a large enough effect, not every such curve was filed as active;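 note: kinase came from lysate of stimulated human HepG2 cells; signal reports phosphorylation of biotinylated GST-cJun 1-79 at Ser73 with 10 µM ATP; % is set by controls: 0 for no effect and ±100 for the full control effect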). The method in brief: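 Phosphorylation of biotinylated GST-cJun(1-79) at Ser73 is measured by AlphaScreen proximity luminescence. Enzyme is JNK3 in HepG2 lysates activated with interleukin-1beta and tumor necrosis factor alpha; ATP is 10 uM final.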

The target in test [8] is 3',5'-cyclic-AMP phosphodiesterase 4B (Homo sapiens) (UniProt Q07343). The test can be described thus: qHTS Assay for Inhibitors of PDE-IV (AID 607; active = well fitted activation curve with a large enough effect in the main read-out, with a control signal flat, not every such curve was filed as active; note: % of control where 0% means no effect). The method in brief: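 HEK293 ACTOne cells with CNG channel (1000/well), endogenous PDE4; membrane potential dye, compounds up to 22.9 uM final. Fluorescence Ex 535/Em 590; RO 20-1724 (100 uM final) as reference.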
Chain of 3',5'-cyclic-AMP phosphodiesterase 4B (Homo sapiens) (Q07343 whole entry, looked up): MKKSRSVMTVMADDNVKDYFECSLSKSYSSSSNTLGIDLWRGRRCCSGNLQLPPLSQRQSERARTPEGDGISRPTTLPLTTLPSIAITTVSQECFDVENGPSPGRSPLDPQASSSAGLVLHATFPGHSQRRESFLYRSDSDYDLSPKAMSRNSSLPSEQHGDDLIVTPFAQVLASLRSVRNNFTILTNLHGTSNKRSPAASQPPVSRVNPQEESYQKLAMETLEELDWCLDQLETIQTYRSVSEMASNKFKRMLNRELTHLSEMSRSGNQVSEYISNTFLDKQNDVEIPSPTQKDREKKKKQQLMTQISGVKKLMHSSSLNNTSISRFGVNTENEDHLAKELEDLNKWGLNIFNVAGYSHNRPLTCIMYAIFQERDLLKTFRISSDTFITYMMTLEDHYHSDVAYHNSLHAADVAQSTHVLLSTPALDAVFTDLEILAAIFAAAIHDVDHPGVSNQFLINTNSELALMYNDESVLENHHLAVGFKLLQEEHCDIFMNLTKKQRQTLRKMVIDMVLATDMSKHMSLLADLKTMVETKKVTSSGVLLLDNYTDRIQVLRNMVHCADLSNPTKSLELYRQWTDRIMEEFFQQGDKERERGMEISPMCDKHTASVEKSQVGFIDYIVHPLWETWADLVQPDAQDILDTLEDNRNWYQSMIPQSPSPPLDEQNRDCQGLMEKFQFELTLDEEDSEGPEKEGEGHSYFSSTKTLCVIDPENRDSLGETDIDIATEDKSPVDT
Test [9] addresses Cytochrome P450 3A4 (Homo sapiens) (UniProt P08684). The test can be described thus: qHTS Assay for Activators of Cytochrome P450 3A4 (AID 885). Note: nearly all actives have a fitted effect of over 65% in size. The method in brief:
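Human CYP3A4 dealkylates Luciferin-PPXE to luciferin, which luciferase detection converts to light. Substrate was at its KM (25uM), buffer 200mM KPO4, reaction 60 min at RT.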

Test [10] can be described thus: Confirmation and Secondary Assay for Modulators of Hemoglobin Beta Chain Splicing at IVS2 654 locus (AID 910).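 Note: per-well total GFP intensity by laser scanning cytometry after 2-day treatment; % of control where 0% means no effect.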 The method in brief:
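HeLa cells stably carrying EGFP interrupted by mutant beta-globin IVS2-654 intron (CMV-driven) were treated with compound for 2 days at 37C; corrected splicing was scored as total peak GFP intensity per well (488 nm excitation, 500-520 nm emission).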

The nature of test [11]: Confirmation and Secondary Assay for Modulators of Hemoglobin Beta Chain Splicing at IVS2 705 locus (AID 930).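 Note: HeLa cells stably expressing the EGFP-705 splicing reporter; GFP fluorescence per well restored by corrected splicing of the IVS2-705 intron in EGFP; % of control where 0% means no effect.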 The method in brief: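 HeLa EGFP-705 reporter; 500 cells/well, o/n 37C 5% CO2; cpd 2 d; 488 ex/500-520 em laser scan; total peak GFP intensity/well. Ref: 500 nM […] antisense PNA.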
Test [12] can be described thus: qHTS Assay for Lipid Storage Modulators (AID 1519; calls by dose curve). The settings on record: Drosophila S3 cells, BODIPY lipid droplet/cell ratio, laser cytometry, cells loaded with oleic acid; for activity change, negative = inhibition: at 57.5 µM (top of the series). The method in brief: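 Cells seeded at 5,000 per well were treated with compounds over a concentration series and loaded with oleic acid (400 uM, as added). Lipid droplet fluorescence (488 nm excitation, 500-530 nm channel) was read by laser-scanning cytometry and normalized to 20 uM Triacsin C.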

Test [13] has as its target Ubiquitin carboxyl-terminal hydrolase 1 (Homo sapiens) (UniProt O94782). The test can be described thus: Inhibitors of USP1/UAF1: Pilot qHTS (AID 504865).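 Note: rhodamine fluorescence freed from ubiquitin-rhodamine substrate followed over time; top concentration of the series differs between compounds; % is set by controls: 0 for no effect and ±100 for the full control effect; nearly all actives have a fitted effect of over 35% in size.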 An outline of the steps: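 Deubiquitinase activity followed as kinetic rhodamine fluorescence release from 150 nM Ub-Rho. 1 nM USP1/UAF1 with compound, after 15 min room-temperature preincubation, in HEPES pH 7.8 buffer containing TCEP, EDTA, BSA and Tween-20.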

Test [14] can be described thus: Primary qHTS for small molecule stabilizers of the endoplasmic reticulum resident proteome: Secreted ER Calcium Modulated Protein (SERCaMP) assay (AID 1508630). Note: % is set by controls: 0 for no effect and ±100 for the full control effect. The method in brief:
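The SH-SY5Y reporter protocol was run at 3 concentrations up to 38.3 uM (primary) or 11 concentrations (follow-up): 16 h compound, 100 nM thapsigargin for 4 h, then extracellular luciferase luminescence.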

Test [15] deals with Lysosomal acid glucosylceramidase (Homo sapiens) (UniProt P04062). The test is described as follows: Glucocerebrosidase-p2 (AID 348; in the data active = potency below about 10 µM; note: potency is the fitted concentration of half-maximal effect). The settings on record: purified GBA, blue fluorogenic substrate, 40 min. The method in brief:
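Normal human glucocerebrosidase (0.2 nM) with blue fluorogenic substrate (80 uM final) in citrate/phosphate pH 5.9 with 10mM sodium taurocholate, 0.01% tween-20; 40 min RT, NaOH/glycine stop; fluorescence Ex 365/Em 440; AC50 from a titration from 0.6 nM upwards.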

Test [16] addresses Cytochrome P450 2C9 (Homo sapiens) (UniProt P11712). The test is described as follows: qHTS Assay for Inhibitors and Substrates of Cytochrome P450 2C9 (AID 883). Note: potency is the fitted concentration of half-maximal effect; nearly all actives have a fitted effect of over 60% in size. An outline of the steps:
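CYP2C9 deoxyluciferin hydroxylation, 37C, 60 min with NADPH regeneration; 10nM enzyme, 100uM Luciferin-H (KM). Glo detection reagent stopped reaction; luminescence normalized to sulphaphenazole (57uM) full inhibition.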

For test [17], the target named is Cytochrome P450 2D6 (Homo sapiens) (UniProt P10635). The test can be described thus: qHTS Assay for Inhibitors and Substrates of Cytochrome P450 2D6 (AID 891). Note: potency is the fitted concentration of half-maximal effect; nearly all actives have a fitted effect of over 60% in size. An outline of the steps: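 Luminescent read-out of luciferin formed by 5 nM human CYP2D6 demethylating 30 uM Luciferin-ME EGE (Km level) over 60 min at room temperature after NADPH regeneration addition. Data normalized to full inhibition by 1.43 uM quinidine.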

The target in test [18] is Cytochrome P450 2C19 (Homo sapiens) (UniProt P33261). The test can be described thus: qHTS Assay for Inhibitors and Substrates of Cytochrome P450 2C19 (AID 899). Note: potency is the fitted concentration of half-maximal effect; nearly all actives have a fitted effect of over 60% in size. An outline of the steps:
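In 50mM KPO4, the reaction held 5nM enzyme and KM-level (10uM) Luciferin-H EGE; it ran 60 min at 37C after NADPH regeneration and a 10 min compound preincubation. Luminescence values were scaled to 57uM ketoconazole as complete inhibition.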

The target in test [19] is Dual specificity protein kinase CLK4 (Homo sapiens) (UniProt Q9HAZ1). The test is described as follows: qHTS Assay for Inhibitors of CDC-like Kinase 4 (Kinase-Glo Assay) (AID 1770). Note: % is set by controls: 0 for no effect and ±100 for the full control effect; nearly all actives have a fitted effect of over 65% in size. The method in brief:
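Luminescent ATP-depletion read-out (Kinase-Glo) after 4.5 h room-temperature reaction of Clk4 (25 nM final) with RS peptide (100 uM) and ATP (1 uM), pH 7.5 Tris buffer with MgCl2 and DTT.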

Test [20] shares this target. The test is described as follows: qHTS Assay for Inhibitors of CDC-like Kinase 4 (ADP-Glo Assay) (AID 1771). Note: % is set by controls: 0 for no effect and ±100 for the full control effect; nearly all actives have a fitted effect of over 70% in size. The method in brief: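 ADP production was read by ADP-Glo luminescence after residual ATP depletion, following 1 h room-temperature reaction of 25 nM Clk4, 1 uM ATP and 100 uM RS peptide with MgCl2, EGTA, DTT and Triton X-100.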
Test [21] shares this target. The test can be described thus: qHTS Assay for Inhibitors of CDC-like Kinase 4 (ADP-FP Assay) (AID 1795).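 Note: recombinant human CLK4 phosphorylating RS repeat peptide at 1 µM ATP; % is set by controls: 0 for no effect and ±100 for the full control effect; nearly all actives have a fitted effect of over 60% in size.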 The method in brief: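 Kinase activity was measured as ADP production using Transcreener orange tracer (4 nM) and ADP antibody (1 ug/mL) fluorescence polarization, with ADP calculated from a calibration curve. The 1 h reaction contained 6.25 nM Clk4, 1 uM ATP and 100 uM RS peptide at pH 7.5 with Mg2+.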

The nature of test [22]: qHTS Assay for Identification of Small Molecule Agonists for Hypoxia Response Element Signaling Pathway (AID 914; active = well fitted activation curve with a large enough effect in the signal ratio, with a control signal flat, not every such curve was filed as active; the % refers to the signal ratio; note: potency is the fitted concentration of half-maximal effect; for activation: % of control where 0% means no effect). The settings on record: ME-180 (cervical carcinoma) HRE-bla reporter, beta-lactamase ratio, CoCl2, 17 h; activation: stronger effect = higher value. The method in brief: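 Read-out: CCF4 FRET ratio of 460nm to 530nm emission (excitation 405nm) after 2.5 hours at room temperature, taken from HRE-bla ME-180 cells that had been exposed to compound and EC50 CoCl2 for 17 hours.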

The mark [23] stands for this setting: measured here: cell count channel max response.
The mark [24] stands for this setting: measured here: lipid channel max response.

Chain of Cytochrome P450 1A2 (Homo sapiens) (P05177 whole entry, looked up): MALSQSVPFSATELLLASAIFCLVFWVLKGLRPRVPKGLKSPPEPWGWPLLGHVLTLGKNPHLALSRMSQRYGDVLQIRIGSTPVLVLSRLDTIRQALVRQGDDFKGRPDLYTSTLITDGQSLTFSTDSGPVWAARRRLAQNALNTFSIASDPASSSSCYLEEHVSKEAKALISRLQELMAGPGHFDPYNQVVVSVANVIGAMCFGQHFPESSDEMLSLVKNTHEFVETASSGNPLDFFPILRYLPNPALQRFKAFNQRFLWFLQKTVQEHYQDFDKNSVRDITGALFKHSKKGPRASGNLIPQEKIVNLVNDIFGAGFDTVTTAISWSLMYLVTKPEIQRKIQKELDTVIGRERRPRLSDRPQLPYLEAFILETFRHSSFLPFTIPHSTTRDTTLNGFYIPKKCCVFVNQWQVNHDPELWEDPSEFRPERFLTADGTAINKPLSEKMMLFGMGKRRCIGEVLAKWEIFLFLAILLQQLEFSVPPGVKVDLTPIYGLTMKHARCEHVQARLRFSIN
Chain of Cytochrome P450 3A4 (Homo sapiens) (P08684 whole entry, looked up): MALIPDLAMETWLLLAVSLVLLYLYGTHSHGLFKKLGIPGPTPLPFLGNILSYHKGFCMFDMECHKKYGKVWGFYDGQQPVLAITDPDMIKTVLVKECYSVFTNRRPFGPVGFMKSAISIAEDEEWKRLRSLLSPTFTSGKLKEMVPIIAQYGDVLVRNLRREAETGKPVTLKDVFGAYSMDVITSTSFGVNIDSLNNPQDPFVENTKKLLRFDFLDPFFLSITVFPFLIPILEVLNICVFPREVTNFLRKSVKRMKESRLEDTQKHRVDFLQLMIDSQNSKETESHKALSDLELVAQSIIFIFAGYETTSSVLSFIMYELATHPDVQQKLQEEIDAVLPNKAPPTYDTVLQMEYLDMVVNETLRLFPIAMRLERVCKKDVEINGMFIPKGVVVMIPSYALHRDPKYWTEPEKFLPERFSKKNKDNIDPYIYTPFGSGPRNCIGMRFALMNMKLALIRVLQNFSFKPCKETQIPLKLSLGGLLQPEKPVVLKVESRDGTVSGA
Chain of Lysosomal acid glucosylceramidase (Homo sapiens) (P04062 whole entry, looked up): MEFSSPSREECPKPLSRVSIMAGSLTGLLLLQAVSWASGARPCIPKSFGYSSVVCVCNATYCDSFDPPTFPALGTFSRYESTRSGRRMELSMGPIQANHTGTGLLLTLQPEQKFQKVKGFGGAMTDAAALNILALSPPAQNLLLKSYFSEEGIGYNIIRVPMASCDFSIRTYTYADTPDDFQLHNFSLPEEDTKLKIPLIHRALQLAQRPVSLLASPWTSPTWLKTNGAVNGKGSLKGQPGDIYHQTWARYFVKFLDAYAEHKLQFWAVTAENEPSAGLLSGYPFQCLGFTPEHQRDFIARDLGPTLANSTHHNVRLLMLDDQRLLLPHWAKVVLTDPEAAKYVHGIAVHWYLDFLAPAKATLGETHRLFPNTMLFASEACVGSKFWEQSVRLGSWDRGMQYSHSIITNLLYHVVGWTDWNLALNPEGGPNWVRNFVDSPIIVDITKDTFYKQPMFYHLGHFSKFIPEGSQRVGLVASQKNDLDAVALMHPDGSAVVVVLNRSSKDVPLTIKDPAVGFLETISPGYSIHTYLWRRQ
Chain of Ubiquitin carboxyl-terminal hydrolase 1 (Homo sapiens) (O94782 whole entry, looked up): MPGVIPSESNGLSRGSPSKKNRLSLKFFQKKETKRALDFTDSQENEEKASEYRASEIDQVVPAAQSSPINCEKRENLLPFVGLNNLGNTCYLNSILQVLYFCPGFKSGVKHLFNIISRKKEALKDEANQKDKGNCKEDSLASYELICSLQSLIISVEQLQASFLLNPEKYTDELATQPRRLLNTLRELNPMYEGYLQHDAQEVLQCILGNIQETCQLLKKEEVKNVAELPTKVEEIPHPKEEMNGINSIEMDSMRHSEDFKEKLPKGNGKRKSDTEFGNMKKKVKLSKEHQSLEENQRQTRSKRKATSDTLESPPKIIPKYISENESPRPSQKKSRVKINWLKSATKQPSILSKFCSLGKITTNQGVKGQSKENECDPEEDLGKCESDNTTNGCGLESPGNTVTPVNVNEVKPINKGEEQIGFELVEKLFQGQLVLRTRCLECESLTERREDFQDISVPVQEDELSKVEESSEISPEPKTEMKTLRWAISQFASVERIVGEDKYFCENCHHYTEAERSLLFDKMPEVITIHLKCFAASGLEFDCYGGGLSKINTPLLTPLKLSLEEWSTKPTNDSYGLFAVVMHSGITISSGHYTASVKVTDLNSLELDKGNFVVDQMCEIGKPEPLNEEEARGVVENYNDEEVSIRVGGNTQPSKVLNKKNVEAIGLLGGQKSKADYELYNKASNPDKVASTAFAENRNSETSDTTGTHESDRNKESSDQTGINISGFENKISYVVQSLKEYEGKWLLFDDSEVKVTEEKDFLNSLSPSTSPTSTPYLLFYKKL
Chain of Dual specificity protein kinase CLK4 (Homo sapiens) (Q9HAZ1 whole entry, looked up): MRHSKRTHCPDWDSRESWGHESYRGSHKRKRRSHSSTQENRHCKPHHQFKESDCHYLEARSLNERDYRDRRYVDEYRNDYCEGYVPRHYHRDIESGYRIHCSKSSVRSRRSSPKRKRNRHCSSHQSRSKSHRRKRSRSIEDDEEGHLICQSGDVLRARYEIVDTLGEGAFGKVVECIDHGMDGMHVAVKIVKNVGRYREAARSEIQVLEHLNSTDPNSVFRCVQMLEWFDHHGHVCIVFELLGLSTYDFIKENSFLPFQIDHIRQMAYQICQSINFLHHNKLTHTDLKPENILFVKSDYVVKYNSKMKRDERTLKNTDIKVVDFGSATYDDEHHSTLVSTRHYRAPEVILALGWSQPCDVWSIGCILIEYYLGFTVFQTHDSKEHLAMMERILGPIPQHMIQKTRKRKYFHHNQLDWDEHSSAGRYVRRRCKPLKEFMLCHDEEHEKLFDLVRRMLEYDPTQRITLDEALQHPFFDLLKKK
Chain of Cytochrome P450 2C19 (Homo sapiens) (P33261 whole entry, looked up): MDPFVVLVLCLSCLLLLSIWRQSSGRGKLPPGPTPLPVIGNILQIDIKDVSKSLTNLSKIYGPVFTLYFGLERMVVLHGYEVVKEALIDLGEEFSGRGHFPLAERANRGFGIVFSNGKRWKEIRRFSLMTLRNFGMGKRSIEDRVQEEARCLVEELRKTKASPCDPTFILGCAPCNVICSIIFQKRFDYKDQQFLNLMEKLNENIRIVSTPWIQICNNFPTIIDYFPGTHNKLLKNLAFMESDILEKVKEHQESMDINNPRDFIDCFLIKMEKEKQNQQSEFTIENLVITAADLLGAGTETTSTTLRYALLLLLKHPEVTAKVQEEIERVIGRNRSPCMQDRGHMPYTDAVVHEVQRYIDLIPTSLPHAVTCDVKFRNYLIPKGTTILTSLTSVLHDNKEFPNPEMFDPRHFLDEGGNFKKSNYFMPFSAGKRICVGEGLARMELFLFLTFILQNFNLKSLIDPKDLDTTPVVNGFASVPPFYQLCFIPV

For `Cc1noc(C)c1-c1cc(Nc2ccc(F)cc2)ncn1`, the activity change, negative = inhibition in [1] is -7.8% (inactive); in [3] it was -15.1% (inactive); in [12] it was 8.49% (inactive). Further, the values for the Potency in test [2], in test [5] and in [6] were 0.501 µM (active), > 46 µM (inactive) and > 46 µM (inactive), respectively. In [4], the activity, negative = inhibition is 3.16% (inactive). Besides, the call in test [7], in [10] and in test [11] was inactive. Further, the Potency result in [8], in test [9], in test [13] and in [14] was “inactive” each time. For the same molecule, the values for the max response in [12] (setting [23]) and in [12] (setting [24]) were 3.61% and 10.9%, respectively.

Regarding `O=C(c1ccncc1)N1CCC2(CC1)CN(c1ccccc1)C2`, the Potency in test [15] was > 11.4 µM (inactive); in test [6] it was > 46 µM (inactive); in [16], 2.51 µM (active); in test [17] it was 7.94 µM (active); in test [18], 316 nM (active). The activity change, negative = inhibition in [1] was -2.66% (inactive); in test [3], 4.65% (inactive). Moreover, the Potency result in [2], in [8] and in [14] was “inactive” each time. Besides, the activity, negative = inhibition in [4] is 3.39% (inactive). Moreover, in [7], the call was inactive.

As to `CN1CCN(c2ncc3nc(-c4cccs4)c(=O)n(-c4ccccc4)c3n2)CC1`, the Potency is > 11.4 µM (inactive) in test [15], 3.16 µM (active) in test [2], > 9.22 µM (inactive) in test [5] and > 46 µM (inactive) in test [6]. For the same molecule, in test [7], the call was inactive. For the same molecule, the Potency entry in [8], in [19], in test [20], in test [21] and in test [13] was “inactive” in each case. Also, the activity change, negative = inhibition in test [12] is -0.619% (inactive). Moreover, the max response in test [12] (setting [23]) was 22.3%; in test [12] (setting [24]), 18.9%.

Take `O=c1c(-c2cccs2)nc2cnc(N3CCOCC3)nc2n1Cc1ccc(F)cc1`: the Potency is > 11.4 µM (inactive) in test [15], 20 µM (active) in test [2], > 9.22 µM (inactive) in test [5] and > 46 µM (inactive) in test [6]. Further, the activity change, negative = inhibition in [3] was 27.2% (inactive); in test [12] it was -2.08% (inactive). In addition, the molecule was called inactive in test [7]. Moreover, the Potency result in test [9], in [19], in [20], in test [21] and in [13] was “inactive” in each case. In addition, the values for the max response in test [12] (setting [23]) and in test [12] (setting [24]) were 18.9% and 13.5%, respectively.

Turning to `N#CCCn1c(=O)c(-c2cccs2)nc2cnc(OCc3ccccc3)nc21`, the activity change, negative = inhibition was 9.62% (inactive) in [1], 6.28% (inactive) in [3] and -2.65% (inactive) in test [12]. Besides, the Potency in test [2] is 3.98 µM (active); in [5], > 9.22 µM (inactive); in test [6], > 46 µM (inactive); in test [22] it was 3.16 µM (active). Besides, the result in test [7] was inactive. The Potency result in test [8] and in test [14] was “inactive” each time. The max response was found to be 0.666% in test [12] (setting [23]) and 1.75% in test [12] (setting [24]).

For the molecule `CC(C)NC(=O)N1CC[C@@]2(CCCN(C(=O)c3cc(C(F)(F)F)cc(C(F)(F)F)c3)C2)C1`, the values for the activity change, negative = inhibition in test [1], in test [3] and in test [12] were 8.49% (inactive), 9.52% (inactive) and 1.68% (inactive), respectively. Besides, the Potency result in [2], in [8], in test [9] and in test [14] was “inactive” throughout. The activity, negative = inhibition in [4] is -10.1% (inactive). The Potency in [6] was > 46 µM (inactive). Also, in test [7], the outcome was inactive. Besides, the activation in test [22] is -1.12% (inactive). Moreover, the max response is 19.4% in [12] (setting [23]) and 20.3% in test [12] (setting [24]).
